# Measured values published in the supplement of paper PMC12636033.
# ± gives the standard deviation of the averaged measurements. The full ranking holds about 33,000 sequences; the median of “E-score (rank enrichment, -0.5 to 0.5)” is about -0.0075, and the highest 2% start at about 0.23. What follows is part of a selection rich in the highest values, with near analogues and random picks from the rest.
# Tested on: WT Max(13-93) synthetic (M65Nle)
# Assay: PBM 8-mer E-score (E-score (rank enrichment, -0.5 to 0.5)); higher = stronger preferential binding
# Method: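 Protein binding microarray (universal PBM chip covering all 10-mers in fixed probe flanks) with chemically synthesized human Max(13-93) bHLH-LZ analogs (not full-length Max) bearing noncanonical residues (hArg, Tha, Aib, Nle at 65) and aromatic Cys staples. Read-out per 8-mer (and its reverse complement): E-score (rank-based enrichment, -0.5 to 0.5) and Z-score of median probe intensity.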
row,Sequence,PBM 8-mer E-score
1,GAACCAAC,0.0313 ± 0.051
2,ACGTTTTG,0.101 ± 0.09
3,CAAACATG,0.17 ± 0.13
4,TTATAAAA,0.215 ± 0.03
5,ACGTGACG,0.321 ± 0.039
6,CACGCTCA,0.0695 ± 0.057
7,CGTGATTC,0.117 ± 0.036
8,GAACGTGA,-0.00116 ± 0.019
9,CCCGGGCA,-0.273 ± 0.045
10,ACCTTCCC,-0.0595 ± 0.1
11,CACGTGGG,0.4865 ± 0.00015
12,ATCGCGGC,-0.136 ± 0.14
13,CCAGGCGG,-0.0313 ± 0.028
14,ACACGACA,0.289 ± 0.1
15,ATGGAGGC,-0.00616 ± 0.011
16,GACGTGAC,-0.0117 ± 0.088
17,CATGTGGG,0.257 ± 0.075
18,TATTTGAA,0.0846 ± 0.018
19,ATGACACC,0.159 ± 0.048
20,CCGCACTC,-0.0409 ± 0.033
21,AACCTCGG,-0.285 ± 0.089
22,ACACACGA,0.252 ± 0.021
23,CCCTATCA,0.0698 ± 0.034
24,CACAATAC,0.204 ± 0.018
25,AGGTGTGG,0.0754 ± 0.09

row,Sequence,PBM 8-mer E-score
1,TCTAACAA,-0.0242 ± 0.029
2,AACACGCG,0.3 ± 0.08
3,ATACCACA,0.159 ± 0.0088
4,ACATACAT,0.26 ± 0.042
5,ATCACGTC,0.167 ± 0.0029
6,CAATGATC,-0.0206 ± 0.062
7,ACGATATG,0.0765 ± 0.093
8,GATCAAGA,-0.00477 ± 0.11
9,CTTTTGTA,0.125 ± 0.051
10,GTGGAGTA,-0.0124 ± 0.029
11,ATTTATAC,0.188 ± 0.078
12,ATACTAAC,0.159 ± 0.022
13,GTATGTTA,0.164 ± 0.091
14,AGGCTAGG,0.0514 ± 0.046
15,ATAAATAT,0.267 ± 0.0039
16,CAGCGAGA,-0.174 ± 0.013
17,ACGCGTGA,0.219 ± 0.081
18,ACGAAATG,0.158 ± 0.068
19,CGACATGC,0.18 ± 0.013
20,AAGAACAG,0.137 ± 0.033
21,CCGCCCGG,-0.265 ± 0.039
22,ATGGACAA,0.0228 ± 0.022
23,AAGCGGCC,-0.276 ± 0.054
24,CATACATC,0.135 ± 0.022
25,ACATGTTG,0.239 ± 0.012

row,Sequence,PBM 8-mer E-score
1,ACCTATCT,0.211 ± 0.065
2,AGAATGCC,-0.0707 ± 0.0056
3,ATCATAAA,0.142 ± 0.15
4,CTATTTAA,0.0374 ± 0.0014
5,ATATTTTA,0.271 ± 0.033
6,CACACGCA,0.174 ± 0.028
7,GATCCAGC,-0.241 ± 0.017
8,GTGATTAA,0.296 ± 0.066
9,AATATAGA,0.277 ± 0.044
10,AAGTGTCG,0.0847 ± 0.052
11,ACGCCTTA,-0.0494 ± 0.025
12,CTCATTAA,0.204 ± 0.07
13,ATAATTCG,0.147 ± 0.059
14,GGGGGTCA,-0.172 ± 0.1
15,CATTAGAA,0.0359 ± 0.086
16,CACATATG,0.185 ± 0.029
17,ACCATTAA,0.284 ± 0.11
18,CATAATGA,0.172 ± 0.059
19,AACCCGCT,0.00053 ± 0.075
20,CCCGCCCC,0.285 ± 0.14
21,AGCATGTA,0.238 ± 0.019
22,TTGATAAA,0.25 ± 0.021
23,AGCTCAAA,-0.101 ± 0.07
24,AATTAAAG,0.184 ± 0.068
25,CGCAGCCA,-0.117 ± 0.093

row,Sequence,PBM 8-mer E-score
1,ATTAAGTC,0.2923 ± 0.0026
2,ACGCATTC,-0.0561 ± 0.13
3,CCGCTTAG,-0.158 ± 0.088
4,CCTTTCAC,0.0141 ± 0.092
5,ACTATTAA,0.133 ± 0.0048
6,ACGTGGAG,0.338 ± 0.049
7,AAATGTGA,0.026 ± 0.14
8,ACATACGA,0.237 ± 0.015
9,ACTAATAA,0.182 ± 0.058
10,CTACGTGA,-0.0378 ± 0.094
11,CGATCGAG,-0.26 ± 0.069
12,ACTTGATC,-0.0132 ± 0.16
13,GCGTGCCC,-0.0787 ± 0.13
14,AAAATCAG,0.104 ± 0.15
15,CCCTACGG,-0.21 ± 0.015
16,AAAAATAG,0.102 ± 0.059
17,CATTCGCG,0.0727 ± 0.022
18,ATCTAAGG,0.00267 ± 0.011
19,AACGTGGC,0.218 ± 0.022
20,GAATGTTA,0.158 ± 0.079
21,TATAATAA,0.2203 ± 0.00023
22,CAGTTACG,-0.0592 ± 0.044
23,ACGTGTCA,0.3263 ± 0.0031
24,ATTATTAA,0.172 ± 0.066
25,CCTGTGAA,-0.00915 ± 0.077

row,Sequence,PBM 8-mer E-score
1,CACGTTCA,0.163 ± 0.018
2,AGGTGACC,-0.1467 ± 0.00024
3,CGCTTAAG,-0.0549 ± 0.15
4,GGCAAGAA,0.127 ± 0.016
5,CCTCAACG,-0.187 ± 0.062
6,ACGCACAA,0.0902 ± 0.052
7,GTGACACA,0.0907 ± 0.1
8,AGTCGGTC,-0.181 ± 0.0094
9,CATTGTAA,0.134 ± 0.067
10,ATGTGTGA,0.18 ± 0.12
11,ATAACGTA,0.203 ± 0.091
12,CGTGGCAC,0.251 ± 0.063
13,CCGCGTGA,0.172 ± 0.0086
14,CATTCCGA,0.0189 ± 0.04
15,CCTAATAA,0.166 ± 0.01
16,ATGTATTA,0.225 ± 0.086
17,TCGGGCCA,-0.185 ± 0.0072
18,CTATTATA,0.0186 ± 0.0034
19,GCATGCGA,0.238 ± 0.0068
20,ATGGTAAC,0.159 ± 0.045
21,CATGATAA,0.296 ± 0.039
22,AAGCTCTG,-0.144 ± 0.028
23,AATGCCTG,-0.0228 ± 0.16
24,CAACGTGG,0.172 ± 0.03
25,CAAAATGC,0.0988 ± 0.086

row,Sequence,PBM 8-mer E-score
1,ACCCTGTC,-0.0879 ± 0.17
2,CGCTCGCC,-0.158 ± 0.02
3,AAGTTAAC,0.18 ± 0.0042
4,ATGGTGCA,0.264 ± 0.074
5,CGGGGTCC,-0.276 ± 0.066
6,ATATTCAT,0.218 ± 0.056
7,AAATAACA,0.198 ± 0.039
8,ACCGTAAT,-0.00988 ± 0.068
9,ACATAAAT,0.249 ± 0.026
10,TCCCGGGA,-0.251 ± 0.0053
11,CAGGCGAC,-0.124 ± 0.082
12,GCTCACGA,0.0957 ± 0.066
13,ACCCACGC,0.113 ± 0.11
14,ATATACAG,0.234 ± 0.0072
15,AACGTTTA,0.146 ± 0.049
16,ACATGCAT,0.302 ± 0.039
17,AATGACAG,0.103 ± 0.13
18,CGTGTCTC,0.201 ± 0.035
19,CATGCATC,0.101 ± 0.018
20,AGGTTTTG,0.0094 ± 0.025
21,GCGTGATA,0.157 ± 0.0055
22,CTAATCCC,0.144 ± 0.024
23,AATGGGAA,0.0482 ± 0.059
24,AATTAATG,0.166 ± 0.16
25,CGTTAACA,-0.00101 ± 0.057

row,Sequence,PBM 8-mer E-score
1,TTGGACAA,0.137 ± 0.038
2,CAGATATA,0.108 ± 0.023
3,ACAATGTC,0.108 ± 0.095
4,CGCATGCG,0.277 ± 0.018
5,AATAATTC,0.0855 ± 0.084
6,CTACACTC,-0.0808 ± 0.031
7,AGGGTGCC,-0.11 ± 0.043
8,CATGCATG,0.261 ± 0.073
9,GAAACAAC,0.034 ± 0.041
10,ACCATGAT,0.136 ± 0.019
11,GTGCATGA,0.265 ± 0.012
12,ATAAAAAA,0.19 ± 0.044
13,AGTAGCGA,-0.0978 ± 0.08
14,CTTGTAGA,-0.146 ± 0.15
15,TCGTGGCA,0.219 ± 0.1
16,ATAATCAG,0.256 ± 0.14
17,ATGTTATC,0.0836 ± 0.016
18,AAATATAC,0.199 ± 0.028
19,AAGTGGTG,-0.0214 ± 0.11
20,AGTGGCAT,0.077 ± 0.041
21,CATGACAC,0.29 ± 0.036
22,TATTATAA,0.291 ± 0.094
